Inconclusive results are not listed. Where a call stands in place of a potency, no number is given. Unmarked numbers belong to inactive results. Calls of active or inactive are those of the source. Calls come from the whole dose curve; as a rule, active = well fitted cell-killing curve with a large enough effect; inconclusive = small, poorly fitted or top-dose-only effect, or effect the other way; inactive = no such curve, though single readings can be large or run the other way.
assay: Viability qHTS for spleen associated tyrosine kinase inhibitor (SYKi) naive MV4-11 cells (AID 1963823); details: MV4-11 AML viability, CellTiter-Glo luminescence, 72 h; series mostly up to 45 µM; note: nearly all actives have a fitted effect of over 40% in size
Summary of the method: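 Compounds were dispensed acoustically onto plates, MV4-11 cells (SYKi-naive) added at 500 per well, and plates incubated 72 hr at 37 C. CellTiter-Glo was added and luminescence measured after 10 min.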
Potency is the fitted concentration of half-maximal effect.

For `CC(=O)CC1CCC(C(C)C(=O)OCC(O)CO)O1` (stereo not given), which Potency is on record?
The Potency was “inactive”.

For `COc1cc2nc(N3CCN(C(=O)COc4c(OC)cccc4C(C)C)CC3)nc(N)c2cc1OC`, which Potency is on record?
The Potency was 20.6 µM (active).

For `CC(O)CCc1ccc(O[C@@H]2O[C@H](CO)[C@@H](O)[C@H](O)[C@H]2O)cc1` (stereo not given in full), which Potency is on record?
The Potency was “inactive”.

Which Potency does the source give for `CC1=C2C3OC(=O)C(C)C3(O)CCC2(C)CCC1` (stereo not given) here?
Its Potency is “inactive”.

Which Potency does the source give for `COc1cc([C@@H](O[C@@H]2O[C@H](CO)[C@@H](O)[C@H](O)[C@H]2O)[C@@H]2CO[C@H](c3ccc(O)c(OC)c3)[C@H]2CO)ccc1O` here?
Its Potency is “inactive”.

For `CC(=O)N[C@H]1[C@H](O[C@H]2CC[C@@]3(C)C(CC[C@]4(C)C3CC=C3C5CC(C)(C)CC[C@]5(C(=O)O)C(O)C[C@]34C)C2(C)C)O[C@H](CO[C@@H]2O[C@H](C)[C@H](O)[C@H](O)[C@H]2O[C@@H]2OC[C@@H](O)[C@H](O)[C@H]2O)[C@@H](O)[C@@H]1O` (stereo not given in full), which Potency is on record?
The Potency was 3.48 µM (active).

Which Potency does the source give for `CC1(C(=O)O)CCCC2(C)C3CCC4CC3(CCC12)CC4(O)CO` (stereo not given) here?
Its Potency is “inactive”.

With `Cc1ccc(C)c(S(=O)(=O)n2cnc3ccccc32)c1` as the compound, how does the Potency read?
The Potency was “inactive”.

With `C=C1CC[C@H]2[C@@](C)(CCC(O)[C@@]2(C)CO)[C@@H]1CCC1=CCOC1=O` (stereo not given in full) as the compound, how does the Potency read?
The Potency was “inactive”.

For `CC(=O)O[C@@H]1C(=O)C(C)=C(CCC(C)CC(=O)O)[C@@]2(C)CCCC(C)(C)C12` (stereo not given in full), which Potency is on record?
Its Potency is “inactive”.

With `CCN(CC)c1ccc2c(O)c(C=Nc3ccc(CC(=O)O)c(-c4c5c(nc6ccccc46)CCC(C(=O)NN)C5)c3)c(=O)oc2c1` (stereo not given) as the compound, how does the Potency read?
Its Potency is 2.59 µM (active).

With `CCOc1cccc2c1OC(c1ccc(F)cc1)C([N+](=O)[O-])=C2` (stereo not given) as the compound, how does the Potency read?
Its Potency is 1.16 µM (active).

For `C/C=C(/C)C(=O)OC1C(OC(C)=O)C23C(O)OC4(CCC5C6(C)CCC(OC7OC(C(=O)O)C(O)C(OC8OC(CO)C(O)C(O)C8OC8OC(C)C(O)C(O)C8OC8OCC(O)C(O)C8O)C7OC7OC(CO)C(O)C(O)C7O)C(C)(C)C6CCC5(C)C4(C)CC2OC(C)=O)C3CC1(C)C` (stereo not given), which viability (% of control) is on record?
Its viability (% of control) is 43.2% [at 9.25 µM].

Which Potency does the source give for `COC(=O)[C@H](OC(C)=O)[C@H]1C(C)(C)C(=O)[C@H]2CC3=C4CC(=O)O[C@@H](c5ccoc5)[C@]4(C)CCC3[C@@]1(C)C2=O` (stereo not given in full) here?
The Potency was “inactive”.

For `c1ccc2c(-c3cnn4cc(-c5ccc(OCCN6CCOCC6)cc5)cnc34)ccnc2c1`, which Potency is on record?
The Potency was 1.02 µM (active).

Which Potency does the source give for `Cc1csc(N(C(=O)CSc2ccc(-c3ccccc3)nn2)C2CC2)n1` here?
The Potency was “inactive”.

Which Potency does the source give for `COC1C(CO)OC(n2cnc3c(=O)[nH]cnc32)C1O` (stereo not given) here?
The Potency was “inactive”.

Which Potency does the source give for `CC(=O)C1=C(O)C=C2Oc3c(C(C)=O)c(O)c(C)c(O)c3[C@]2(C)C1=O` here?
The Potency was “inactive”.

For `CN([C@H]1c2cc(OCCCC(F)(F)F)ccc2OC(C)(C)[C@@H]1O)S(C)(=O)=O`, which Potency is on record?
Its Potency is “inactive”.

Which Potency does the source give for `C[C@H](NC(=O)CCc1nc2ccccc2c(=O)[nH]1)c1ccccc1` here?
Its Potency is “inactive”.

Which Potency does the source give for `COc1c2cc(c(O)c1OC)-c1cc(ccc1O)CCC(O)CCCC2` (stereo not given) here?
Its Potency is 12.8 µM (active).

Which Potency does the source give for `CCC(C)C(=O)O[C@H]1[C@@H](OC(=O)c2ccoc2)C[C@](C)(O)[C@]23OC(C)(C)[C@H](C[C@H](OC(=O)c4ccoc4)[C@]12COC(C)=O)[C@H]3OC(C)=O` (stereo not given in full) here?
The Potency was “inactive”.

Which Potency does the source give for `CC(=O)O[C@H]1CC[C@@]2(C)C(CC[C@@H](C)[C@]23Cc2c(O)cc4c(c2O3)CN([C@@H](CCC(=O)O)C(=O)O)C4=O)C1(C)C` (stereo not given in full) here?
The Potency was “inactive”.

Which Potency does the source give for `COc1cc(C2Oc3c(OC)cc(CCCO)cc3C2CO)ccc1O` (stereo not given) here?
The Potency was “inactive”.

Which Potency does the source give for `Cc1cn2cc(C(=O)N(C)CCO)cc(NC3CCOc4cccc(C)c43)c2n1` (stereo not given) here?
Its Potency is “inactive”.

With `O=C(N[C@H]1CCN(C(=O)c2cc(C(F)(F)F)cc(C(F)(F)F)c2)[C@H](Cc2ccc(Cl)cc2)C1)c1ccnc2ccccc12` as the compound, how does the Potency read?
The Potency was 8.93 µM (active).

For `Cn1ncc(NC(=O)c2nc(-c3c(F)cccc3F)sc2N)c1N1CC[C@@H](N)[C@H](F)CC1`, which Potency is on record?
Its Potency is 0.235 µM (active).

Which Potency does the source give for `COc1ccc(C(=O)OC2C3C=COC(OC4OC(CO)C(O)C(O)C4O)C3C3(CO)OC23)cc1OC` (stereo not given) here?
The Potency was “inactive”.

With `Cc1cc(O)c(C(C)C)cc1Cl` as the compound, how does the Potency read?
The Potency was “inactive”.

With `COc1cc2c(cc1O)C1(Cc3ccc4c(c3C1=O)OCO4)N(C)CC2` (stereo not given) as the compound, how does the Potency read?
Its Potency is “inactive”.

For `C=C(C)[C@@H]1CCC2=CC(=O)C[C@@H](C)[C@]2(C)C1`, which Potency is on record?
The Potency was “inactive”.

For `CC(=O)OC(CSC1CCC(=O)OC(C)CCC(=O)C1)C(=O)O` (stereo not given), which Potency is on record?
The Potency was “inactive”.

For `N#Cc1ccc2ncnc(NCCc3ccccc3)c2c1`, which Potency is on record?
The Potency was 8.2 µM (active).

With `N#CC(CCCN1CCN(/N=C/c2cccnc2)CC1)(c1ccccc1)c1ccccc1` as the compound, how does the Potency read?
Its Potency is 2.06 µM (active).

Which Potency does the source give for `COc1ccc(CNCc2cccc3ccccc23)cc1` here?
The Potency was “inactive”.

For `C[C@@H]1O[C@@H](O[C@H]2[C@H](O)[C@@H](O)[C@H](OC[C@H]3O[C@@H](OC(=O)[C@]45CCC(C)(C)C[C@H]4C4=CCC6[C@@]7(C)C[C@@H](O)[C@H](O)[C@@](C)(CO)C7[C@H](O)C[C@@]6(C)[C@]4(C)CC5)[C@H](O)[C@@H](O)[C@@H]3O)O[C@@H]2CO)[C@H](O)[C@H](O)[C@H]1O` (stereo not given in full), which viability (% of control) is on record?
The viability (% of control) was 86.1% [at 9.25 µM].

Which Potency does the source give for `C[C@@H]1CCC2C(C)(C)[C@H](O)[C@H](O)C[C@]2(C)[C@@]12Cc1c(O)cc3c(c1O2)CN(CCCC(=O)O)C3=O` (stereo not given in full) here?
The Potency was “inactive”.

Which Potency does the source give for `O=C(/C=C/c1ccccc1)O[C@@H]1[C@@H](CO)O[C@@](CO)(O[C@H]2O[C@H](CO)[C@@H](O)[C@H](O)[C@H]2O)[C@H]1O` here?
The Potency was “inactive”.

Which Potency does the source give for `O=C(O)c1cc2cccc([N+](=O)[O-])c2[nH]1` here?
The Potency was “inactive”.

For `C=CC(C)(C)c1[nH]c2ccccc2c1C1=C(O)C(=O)C(c2c[nH]c3c(CC=C(C)C)cccc23)=C(O)C1=O`, which Potency is on record?
Its Potency is 18.4 µM (active).
